MCF10A rereplic – induces DNA re-replication in MCF 10a normal breast cells | MCF 10A DNA re-replication, Hoechst nuclear intensity, 48 h | Potency, µM (top dose mostly 46.1 µM), inactives show at the top dose activity, positive = re-replication, actives largely listed as activators | 350,000 tested, 2.9% active | AID 624296; also: % of control where 0% means no effect; nearly all actives have a fitted effect of over 50% in size
KB-3-1 cytotox – KB-3-1 parental cell cytotoxicity. KB-3-1 viability, CellTiter-Glo ATP luminescence, 72 h. Potency, µM (doses to about 46.1 µM), hits mostly cytotoxic. 400,000 tested, 1.4% active; also: % is scaled to controls: 0 for no effect and ±100 for the full control effect; nearly all actives have a fitted effect of over 60% in size
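Parental KB-3-1 viability, qHTS format: 72 h compound exposure, 37 °C; CellTiter-Glo; media-only wells and DMSO plates as controls; concentration-effect fits on corrected data.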
SW480 rerep – induces DNA re-replication in SW480 colon adenocarcinoma cells. Potency, µM (series often up to 46.1 µM), for inactives: top-dose re-replication activation, actives largely listed as activators. 340,000 tested, 1.8% active. SW480 DNA re-replication, Hoechst DNA content imaging, 48 h. AID 624297; also: % of control where 0% means no effect; nearly all actives have a fitted effect of over 55% in size
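SW480 cells exposed to compounds for 48 hr at 37 C, 5% CO2, then Hoechst-stained 40 min. Nuclear DNA content imaged by fluorescence scanning (405 nm excitation, 500-530 nm emission); re-replication scored as increased high-intensity nuclei.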
KB-V1 cytotox – kills drug-selected multidrug resistant KB-V1 cells; KB-V1 MDR cells viability, CellTiter-Glo, 72 h; AID 1347076; 400,000 tested, 3.4% active; Potency, µM (highest dose often 46.1 µM), most hits filed as cytotoxic; also: % is scaled to controls: 0 for no effect and ±100 for the full control effect; nearly all actives have a fitted effect of over 60% in size
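KB-V1 MDR subline cells in DMEM (phenol-red free, 10% FBS) exposed to compounds in qHTS concentration series for 72 h at 37 degrees C. Viability read by CellTiter-Glo luminescence; concentration-effect curves fitted after normalization and correction.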
TSG101-PTAP inh – blocks PTAP/TSG101 interaction to inhibit HIV-1 budding; Q99816; Fluorescence polarization, FITC-PTAP peptide / Tsg101 binding; Potency, µM (doses to about 115 µM), for inactives: at the top dose activity change, negative = inhibition, hits mostly inhibitors; 340,000 tested, under 10 active; AID 493005; active = well fitted inhibition curve with a large enough effect in the main read-out, with a control signal flat, not every such curve was filed as active; inconclusive = small, poorly fitted or top-dose-only effect, or effect the other way, or a change in a side signal; inactive = no such curve, though single readings can be large or run the other way; also: % of control where 0% means no effect
Target sequence (Q99816 whole entry, looked up): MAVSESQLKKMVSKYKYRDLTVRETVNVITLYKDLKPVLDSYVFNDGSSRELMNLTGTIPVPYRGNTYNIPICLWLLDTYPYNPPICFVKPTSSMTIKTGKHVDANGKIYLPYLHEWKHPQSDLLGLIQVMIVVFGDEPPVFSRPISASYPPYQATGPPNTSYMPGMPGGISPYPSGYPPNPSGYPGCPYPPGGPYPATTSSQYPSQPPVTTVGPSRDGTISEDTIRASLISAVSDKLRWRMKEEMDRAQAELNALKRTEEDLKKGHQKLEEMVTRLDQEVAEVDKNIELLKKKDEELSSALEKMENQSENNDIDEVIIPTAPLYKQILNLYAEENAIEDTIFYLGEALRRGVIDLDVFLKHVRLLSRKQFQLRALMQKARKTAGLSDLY
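FP read-out: FITC-PTAP peptide, 50 nM final, binding Tsg101 binding domain, 10 uM final; 20 min, r.t.; 10 mM HEPES pH 7.5, 0.15 M NaCl, 0.01% Tween 20, 3 mM EDTA, 0.1 mM TCEP.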
RGS4 inhibitor – human RGS4 inhibition. Potency, µM (series often up to 114 µM), for inactives: at the top dose activity change, negative = inhibition, usual class: inhibitors. P49798. 390,000 tested, 0.039% active. Transcreener GDP fluorescence polarization, RGS4-accelerated GTP hydrolysis; also: % is scaled to controls: 0 for no effect and ±100 for the full control effect; nearly all actives have a fitted effect of over 75% in size
Target sequence (P49798 whole entry, looked up): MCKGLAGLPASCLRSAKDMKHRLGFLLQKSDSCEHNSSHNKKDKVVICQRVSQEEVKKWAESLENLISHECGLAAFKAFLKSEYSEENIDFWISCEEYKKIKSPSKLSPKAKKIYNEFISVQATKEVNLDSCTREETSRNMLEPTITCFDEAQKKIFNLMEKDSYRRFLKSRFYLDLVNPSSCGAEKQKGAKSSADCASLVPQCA
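MLSMR compounds (23 nl, pin-transferred) preincubated 10 min at room temperature with a 500nM (2x) first reagent, then RGS4 at 900nM (2x) plus Transcreener GDP mix added; fluorescence polarization (620/688 nm) read before and after 90 min at 30 °C.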
The depositor's hits bear a star; i = inactive; ? = inconclusive; nt = no result shown; ! = a repeat was not active; [ ] = dose if it differs, or a comment. Rows were chosen to be rich in hits. Some 6.6% of all compounds tested hit in one or more screens of this group. Unless noted, calls follow the shape of the dose curve; as a rule, active = well fitted curve in the direction sought with a large enough effect; inconclusive = small, poorly fitted or top-dose-only effect, or another doubt; inactive = no such curve, though single readings can be large; an effect the other way counts as inactive or inconclusive. Potency is read from the fitted curve at half-maximal effect.

SMILES | MCF10A rereplic | KB-3-1 cytotox | SW480 rerep | KB-V1 cytotox | TSG101-PTAP inh | RGS4 inhibitor
CCOC(=O)C1CCCN(C(=O)c2cc(COc3ccc(C)nc3)on2)C1 (configuration not stated) | -1.1% | i | ? | 16.4µM* | -0.5% | 15.5%
COc1ccccc1CNC(=O)C1CCCN(c2nnc(C)c3c(C)n(-c4ccccc4)nc23)C1 (configuration not stated) | nt | i | nt | i | nt | 5.3%
CCOc1cc(C)nc(NCc2ccccc2)n1 | 11.6µM* | i | ? | i | -2.3% | -13.6%[11.4 µM]
CCOC(=O)c1ccc(N2CCOCC2)c(NC(=O)c2c(-c3ccccc3)noc2C)c1 | 10.3µM* | 5.8µM* | 20.6µM* | ? | 0.0% | -29.2%
CCOc1ccccc1NC(=O)c1cc2cc(C)ccc2n1C | nt | ? | nt | 8.2µM* | nt | 10.1%
CC(C)(C)c1nc(N2CCN(C(=O)c3ccco3)CC2)c2nnn(Cc3ccccc3)c2n1 | 8.2µM* | ? | ? | ? | -12.0% | -8.1%[56.9 µM]
COc1ccc(CNC(=O)C2CC(c3ccc(OC)cc3)=NO2)cc1 (configuration not stated) | 6.51µM* | i | 4.0% | i | nt | 20.5%
CCc1ccccc1NC(=S)/N=C(\N)Nc1nc(C)c2cc(C)ccc2n1 | ? | ? | 20.6µM* | 6.51µM* | -0.5% | -12.6%
Cc1cc(NC(=O)c2cccs2)n(-c2nc3ccccc3[nH]2)n1 | ? | ? | 4.61µM* | ? | -8.2% | -33.7%
Cc1ccc(N=C2NC(=O)/C(=C\c3ccsc3)S2)c(C)c1 | 18.4µM* | i | 2.9% | 18.4µM* | -7.1% | -22.2%
COc1cc(-c2nc3ccccn3c2/N=C/c2cc(OC)c(OC)c(OC)c2)ccc1O | 3.3% | i | -5.1% | i | -4.2% | -26.4%
CCOC(=O)Cn1cc(/C=C/[N+](=O)[O-])c2ccccc21 | ? | i | 20.6µM* | ? | -3.3% | ?
CCC(Sc1nnc2c3ccccc3n(CC)c2n1)C(=O)Nc1ccc(NC(C)=O)cc1 (configuration not stated) | nt | nt | nt | nt | nt | 17.1%
COc1ccc(C(=O)c2cc(C(C)=O)c(Nc3ccccc3)s2)cc1 | -6.3% | ? | ? | 16.4µM* | -1.2% | -0.2%
O=C(Cn1nc(-c2ccccc2)c2ccccc2c1=O)Nc1ccc(O)cc1 | -1.5% | i | 2.7% | i | -1.7% | -19.4%
COc1cc(SC)ccc1C(=O)Nc1ccc(C)cc1C | ? | i | 0.6% | 9.2µM* | 0.3% | 1.3%
COCCCNC(=O)c1ccc(Cn2c(=O)c3ccccc3n(Cc3ccccc3C#N)c2=O)cc1 | 23.1µM* | ? | 20.6% | i | -6.5% | -15.3%
Cc1cc(C)c(S(=O)(=O)/N=C2/C=C(Sc3ncn[nH]3)C(=O)c3ccccc32)cc1C | 2.31µM* | ? | 2.59µM* | ? | 14.9% | -121.2%
Cc1ccccc1NC(=O)Cn1nnc(C(=O)NCc2ccco2)c1N | ? | 18.4µM*! | 14.6µM* | ? | -2.8% | ?
Cc1nnc(C)c2c(C)n(-c3ccc(Cl)c(N)c3)c(C)c12 | ? | i | 7.6% | i | -0.1% | -12.1%[56.9 µM]
COC(=O)c1ccc(NC(=O)CC2C(=O)N(c3cccc(OC)c3)C(=O)N2Cc2cccc(OC)c2)cc1 (configuration not stated) | nt | nt | nt | nt | nt | 9.9%
Cc1ccc(C(=O)/C=C/c2ccc(-c3ccccc3[N+](=O)[O-])o2)cc1 | -2.4% | i | -0.9% | i | -4.6% | -21.0%
O=C(O)CC/C=C\CC[C@H]1[C@@H](N2CCCCC2)[C@@H](O)C[C@@H]1OCc1ccc(-c2ccccc2)cc1 | nt | nt | nt | nt | nt | 8.44µM*
COc1ccc(S(=O)(=O)NCC2CCCO2)cc1NC(=O)c1ccccc1 (configuration not stated) | 0.5% | i | -13.3% | i | nt | -21.3%
CC1CCCCN1S(=O)(=O)c1cc2c(=O)nc3ccccn3c2cc1Cl (configuration not stated) | nt | i | nt | i | nt | -3.9%
SMILES | MCF10A rereplic | KB-3-1 cytotox | SW480 rerep | KB-V1 cytotox | TSG101-PTAP inh | RGS4 inhibitor
O=S(=O)(c1cccs1)N1CCN(CC(O)COC2CCCc3ccccc32)CC1 (configuration not stated) | 2.3% | i | -3.0% | ? | -7.0% | -21.5%
COC(=O)[C@@]12C[C@@H](CC(=O)NCc3ccc(C)o3)C(=O)N(Cc3cccc4ccccc34)C1=CCC(C)(C)C2 | nt | i | nt | ? | nt | nt
Cc1nc(C)n(CC(O)COc2ccc3ccccc3c2)n1 (configuration not stated) | 0.3% | i | -4.1% | 20.6µM* | -8.1% | -12.5%
Cc1cccn2c(=O)c3cc(C(=O)NC4CCCC4)c(=N)n(CCc4ccccc4)c3nc12 | 2.59µM* | i | 4.61µM* | ? | 3.7% | 18.4%
COc1ccc(-n2nc3c(N4CCC(C(=O)NCc5ccccc5C)CC4)nnc(C)c3c2C)cc1 | ? | i | ? | i | -1.5% | ?
CC(C)Oc1ccc(C(=O)N(Cc2ccc(N(C)C)cc2)Cc2ccco2)cc1 | nt | nt | nt | nt | nt | -4.3%
O=C(Nc1cccc(Cl)c1)c1cccc(Oc2ccc([N+](=O)[O-])cc2Cl)c1 | ? | i | 4.11µM* | ? | -6.4% | 14.4%
CCCNc1nc(C)nc2c1cnn2CCc1ccccc1 | -5.5% | i | -3.9% | i | -0.8% | 13.9%
COc1ccc(N2CC(C(=O)Nc3cc(C(F)(F)F)ccc3N3CCCC3)CC2=O)c(OC)c1 (configuration not stated) | ? | ? | 183.6% | ? | -1.6% | -14.8%
CC(O)(c1ccc(F)c(F)c1)c1nc(-c2ccc(S(C)(=O)=O)cc2)cs1 (configuration not stated) | nt | ? | nt | 20.6µM* | nt | nt
CCOc1ccc(NC(=O)Nc2ccccc2SC)cc1 | 9.8% | ? | -2.7% | ? | -1.5% | 15.0%
Cc1nnc(NC(=O)Nc2cccc(Cl)c2)s1 | -2.5% | i | -6.1% | ? | -1.0% | 26.0%
O=C(CCn1cnc(-c2ccccc2)c1-c1ccccc1)N/N=C/c1ccccc1O | 4.61µM* | ? | 9.2µM* | i | -11.2% | -14.4%[11.4 µM]
COc1ccccc1[C@H]1C(c2ccc(F)cc2)=NN(c2ccccc2)[C@@H]1CO | ? | i | 3.66µM* | i | 1.5% | -15.5%
CCC(=O)N1CCc2cc(Br)cc(S(=O)(=O)N3CCN(c4ccc(C)cc4)C(C)C3)c21 (configuration not stated) | nt | i | nt | i | nt | -11.3%
Cn1c(-c2ccc3c(c2)OCO3)cnc1NCc1ccccc1 | 25.9µM* | ? | ? | 13µM* | -3.8% | -18.0%
COc1nc(OC)nc(N2CCC(C(=O)NCc3ccco3)CC2)n1 | 6.6% | i | -3.5% | ? | -4.7% | -1.9%
Cc1cc(NC(=O)CN(C)S(=O)(=O)c2ccc3c(c2)CCCC(=O)N3)ccc1Br | nt | ? | nt | 16.4µM* | nt | -4.0%
COc1cccc(N2CCN(C(=O)c3cnn(-c4ccc(C)cc4C)c3C3CCN(C(=O)OC(C)(C)C)CC3)CC2)c1 | nt | i | nt | i | nt | 4.1%
CC(NCC(O)COc1ccc2ccccc2c1)c1ccccc1 (configuration not stated) | ? | ? | 23.1µM* | ? | -4.9% | 7.7%
Cc1cccc(C(c2sc3nc(-c4ccco4)nn3c2O)N2CCN(Cc3ccccc3)CC2)c1 (configuration not stated) | nt | nt | nt | nt | nt | -0.7%

High-throughput results deposited in PubChem by National Center for Advancing Translational Sciences (NCATS).
